Hit rate of the full screen: of about 68,000 compounds, about 2,700 (4%) showed an effect of 50% or more. For the sample, strong results were picked, then their nearest neighbours and some compounds at random.

For this assay, the system named is Plasmodium berghei. Nature of the assay: Screen against P. berghei liver stage (PbLuc), transformed with Luciferase, at 2uM. Type of assay: functional, HepG2. Conditions: tested at 2 uM.
Regarding `CC(C)N1CCOCC2(CCN(c3cnccn3)CC2)C1`, the INHIBITION worked out at -10.43%.
For `Cc1nccn1-c1ccc(=O)n(CCNC(=O)c2ccncc2)n1`, the INHIBITION is listed as -45.03%.
The same measure for `CC(=O)N1CCC(c2cc(Nc3ncccn3)nc(C)n2)C1` (centres undefined): 31.98%.
The same measure for `CC(C)NC(=O)N1Cc2nccn2CC(COc2cccnc2)C1` (centres undefined): 27.08%; for `N#Cc1ncn(CCC(=O)Nc2cccc(Cl)c2)n1`: 7.13%.
For `CNS(=O)(=O)c1ccc(C(=O)NCCc2ccccn2)cc1` the value was 62.46%; for `CC(C(=O)N1CCN(c2ccc(F)cc2)CC1)n1ccnc1` (centres undefined), -20.89%; for `N#Cc1ccc(OC2CCN(C(=O)c3ccc(Br)o3)CC2)nc1`, -2.43%.
In the case of `Cc1occc1C(=O)N1CCc2c(CNS(C)(=O)=O)cncc2C1`, the INHIBITION was -15.09%.
The same measure for `CNc1nccnc1C1CCN(C(C)C)CC1`: -5.95%.
For `COC(=O)CCNC(=O)c1cnc(Cc2ccc(F)cc2)s1` the value was -9.47%; for `COc1cccc(CC(=O)N2CC[C@@H]3[C@H](CC2)N(C)CCS3(=O)=O)c1`, 4.38%; for `COCCO[C@H]1CCN(C(=O)c2cnoc2C)[C@H]1Cc1cnn(C)c1`, 63.06%.
For `Fc1ccc(-c2nnc(CN3CCOC(Cn4cncn4)C3)o2)cc1` (centres undefined) the value was -77.99%; for `O=C(CC1CCCO1)NCc1ccccc1Cn1cncn1` (centres undefined), 8.37%.
Consider `Cc1n[nH]c(C)c1CCC(=O)NCC1CCOc2ccccc2C1` (centres undefined), for which the INHIBITION is reported as 49.02%.
For `CC1=N[C@@]2(CC[C@@H]3CN(Cc4ccc(C)cc4)C[C@@H]32)C(=O)N1CC1CC1` the value was 41.38%; for `COc1cc(CNc2cnn(CC(F)F)c2)ccc1O`, 19.18%; for `Cc1cc(CN2CCCC2c2noc(C)n2)no1` (centres undefined), -52.52%.
The same measure for `Cc1nc2c(C)cccc2cc1C(=O)N1CCC2(CC1)NCCNC2=O`: 71.07%.
As for `CCn1cc(NC(=O)NC2CCCc3c2cnn3CCO)cn1` (centres undefined), the INHIBITION is on record as 56.57%.
The same measure for `O=C(COCc1ccccc1)N1CCCC1c1noc(C2CC2)n1` (centres undefined): 37.68%; for `CC(C)(C(=O)N1CCCC(OCc2cccnc2)C1)n1cccc1` (centres undefined): 27.81%; for `COC(=O)C1CCCCN1C(=O)c1ccc(N(C)C)cc1F` (centres undefined): 36.67%.
Consider `COCCNC(=O)N1CCN(C(=O)Cc2ccccc2F)CC1`, for which the INHIBITION is 1.06%.
For `Cc1cc(N2CCC(O)(CN(C)C(=O)CCN)CC2)c2cnccc2n1` the value was 57.47%; for `COc1ccc(C(C)N2CCN(Cc3nccn3C)CC2)cc1Cl` (centres undefined), 18.31%.
Turning to `CCCc1cc(N2CCCC2Cn2nc(C)nc2C)n2ncnc2n1` (centres undefined), the INHIBITION is 19.39%.
For `O=C(C1CCC2(CCN(Cc3cccnc3)CC2)CO1)N1CCCC1` (centres undefined) the value was -84.83%; for `CCCn1nc2c(cc1=O)CN(Cc1cc(C)no1)CC2`, 62%; for `COCCC(=O)N[C@H]1CC[C@H](Nc2nccc(-c3ccncc3)n2)C1`, 24.51%.
The same measure for `Cc1cc(C(=O)N(C)CC(F)(F)C(F)(F)F)ccc1-n1cncn1`: 49.78%.
The same measure for `C/N=C1\c2cc3cc(OC)ccc3n2CCN1Cc1ccccc1`: -2.66%; for `Cc1cnn(C2CCCN(C(=O)c3ccc(N(C)C)nn3)C2)c1` (centres undefined): 69.41%.
Consider `COCCN1CCC(CNC(=O)C2(c3ccccc3)CCC2)C1` (centres undefined), for which the INHIBITION was -1.02%.
For `O=C(O)c1ccc(S(=O)(=O)Nc2c(F)cccc2-n2cccn2)cc1` the value was -21.15%; for `Cc1ccc(C(=O)CCC(=O)N2CCC(c3nncn3C)CC2)cc1`, 54.85%; for `CCC(NC(=O)c1nn(C)cc1C(=O)O)c1ccccc1` (centres undefined), 49.95%.
For `COc1ccc(OC)c(-c2nc(CN(C)Cc3nncn3C)c(C)o2)c1` the value was -5.6%; for `CC(C)COC1CCN(C(=O)c2ccc(C(F)(F)F)[nH]c2=O)CC1`, -24.73%; for `CCSCc1ccnc(NC(=O)C2CCCO2)c1` (centres undefined), 31.62%.
For `CCc1nnsc1C(=O)N1CCCC1c1c(C)nn(C)c1OC` (centres undefined) the value was -12.75%; for `CCCN(C(=O)c1ocnc1C)C1CCCN(Cc2ccccc2)C1` (centres undefined), 4.72%; for `CC(C)NS(=O)(=O)c1cc(C(=O)O)cc(-c2ccccc2CN(C)C)c1`, 58.24%.
In the case of `CCSC1=Nc2c(cnn2-c2ccc(Cl)cc2)C2=NCCCN12`, the INHIBITION turned out to be 51.78%.
The same measure for `Cc1cc(CNC2(CO)CCOCC2)ccc1Br`: 51.08%; for `CNC(=O)C1CCCN(C(=O)OC)C1` (centres undefined): -0.28%; for `COc1cc(Cl)ccc1C(=O)NCc1n[nH]c(C)n1`: 29.39%.
The same measure for `COc1cc(C(=O)NS(=O)(=O)c2cccc(C#N)c2)ccc1C`: 23.92%; for `CN(Cc1cccc(Cl)c1)S(=O)(=O)N1CCOCC1`: 50.74%.
For `Cc1cnn(C2CCCN(C(=O)CCCNc3ncccn3)C2)c1` (centres undefined) the value was -34.45%; for `O=C(c1ccc(F)cc1)N1CCN2C[C@H](OCc3ccccn3)C[C@H]2C1`, 15.58%.
As to `COc1ccc(OCCN2CCC(N3CCNC3=O)CC2)cc1`, the INHIBITION is on record as 81.79%.
On to `CCCNC(=O)Cn1cc(-c2ccccc2)cn1`, for which the INHIBITION is listed as -14.11%.

For the origin of these results see ChEMBL document CHEMBL4513216, “Probing the Open Global Health Chemical Diversity Library for Multistage-Active Starting Points for Next-Generation Antimalarials” (ACS Infect Dis, 2020).
